For 15 sequences, binding signal results are on record in publication PMC10812921, “Transcriptional Coactivator BOB1 (OBF1, OCA-B) Modulates the Specificity of DNA Recognition by the POU-Domain Factors OCT1 and OCT2 in a Monomeric Configuration”.

The target of one assay is POU1 (OCT1 POU domain) (human, UniProt P14859 260-458). In words: EMSA-SELEX-seq; no BOB1; 20 mM Tris-HCl pH 7.6, 140 mM NaCl, 10% glycerol, 0.5 mM EDTA, 0.05% Triton X-100, 0.1 mg/mL BSA, 0.1 mg/mL poly(dI-dC), 5 mM DTT, room temperature, 20 min; high values mean tight binding. The settings on record: protein: recombinant; dsDNA, one strand shown. The method, boiled down:
(§1)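 A double-stranded random 35-nt library (300 ng, PCR-amplified) was incubated with 30 ng tagged POU-domain protein, with or without 28 ng coactivator protein, in 20 μL Tris–HCl pH 7.6 binding buffer for 20 min at RT. The proteins had been expressed in E. coli BL21, purified under denaturing conditions and renatured. Complex bands from native 6% PAGE were eluted and PCR-amplified over four rounds, then sequenced on Illumina. For binding preference, the percentage of sequenced 8-mers matching a motif pattern was calculated.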
(Mobility shift assays separate free from complexed probe on a gel.)

In another assay the target is T1, POU2 (OCT2 POU domain) (human, UniProt P09086 175-386).
T1 sequence: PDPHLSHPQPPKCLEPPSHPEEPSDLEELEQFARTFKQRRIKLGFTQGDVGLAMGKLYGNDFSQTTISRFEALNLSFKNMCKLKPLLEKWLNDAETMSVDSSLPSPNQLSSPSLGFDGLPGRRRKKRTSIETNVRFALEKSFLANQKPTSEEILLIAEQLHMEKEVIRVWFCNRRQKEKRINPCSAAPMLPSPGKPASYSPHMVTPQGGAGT
The description is as above. The settings on record: protein: recombinant; dsDNA, one strand shown. The method, boiled down:
as §1

Assay [1] concerns the target POU1 (OCT1 POU domain);BOB1 (OBF1, OCA-B) (human;human, UniProt P14859;Q16633 260-458;1-256, |). Description: EMSA-SELEX-seq; with BOB1 (ternary complex band); 20 mM Tris-HCl pH 7.6, 140 mM NaCl, 10% glycerol, 0.5 mM EDTA, 0.05% Triton X-100, 0.1 mg/mL BSA, 0.1 mg/mL poly(dI-dC), 5 mM DTT, room temperature, 20 min; high values mean tight binding. The settings on record: protein: recombinant;recombinant; copies: 1;1; dsDNA, one strand shown. In short, it runs like this: as §1

The target in assay [2] is T2, POU2 (OCT2 POU domain);BOB1 (OBF1, OCA-B) (human;human, UniProt P09086;Q16633 175-386;1-256, |).
T2 sequence 1: T1 sequence
T2 sequence 2: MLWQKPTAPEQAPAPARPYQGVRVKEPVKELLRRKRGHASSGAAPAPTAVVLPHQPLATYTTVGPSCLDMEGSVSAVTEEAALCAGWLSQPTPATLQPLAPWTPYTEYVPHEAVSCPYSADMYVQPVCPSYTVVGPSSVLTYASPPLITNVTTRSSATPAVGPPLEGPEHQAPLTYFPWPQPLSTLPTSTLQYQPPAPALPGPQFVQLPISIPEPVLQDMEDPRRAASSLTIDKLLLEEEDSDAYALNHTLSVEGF
The description is as above. The settings on record: protein: recombinant;recombinant; copies: 1;1; dsDNA, one strand shown. The method, boiled down: as §1

POU1 (OCT1 POU domain), sequence (P14859 260-458): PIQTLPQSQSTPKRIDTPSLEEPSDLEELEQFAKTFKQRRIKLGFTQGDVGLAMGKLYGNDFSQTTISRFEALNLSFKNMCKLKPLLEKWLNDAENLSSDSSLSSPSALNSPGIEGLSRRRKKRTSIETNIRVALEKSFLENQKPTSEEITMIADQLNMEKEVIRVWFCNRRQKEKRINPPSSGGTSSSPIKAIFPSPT

AGCCGAAA: the binding signal with POU1 (OCT1 POU domain) is 0.0191 % of ANNNNAAN 8-mers; with POU2 (OCT2 POU domain), 0.0247 % of ANNNNAAN 8-mers; in assay [1], 0.0238 % of ANNNNAAN 8-mers; in assay [2], 0.0198 % of ANNNNAAN 8-mers.
On the same counts, the results for AACTCAAG are 0.0194 % of ANNNNAAN 8-mers, 0.0219 % of ANNNNAAN 8-mers, 0.0164 % of ANNNNAAN 8-mers and 0.0289 % of ANNNNAAN 8-mers.
On the same counts, the results for AGGGCAAA are 0.0568 % of ANNNNAAN 8-mers, 0.0466 % of ANNNNAAN 8-mers, 0.0675 % of ANNNNAAN 8-mers and 0.0462 % of ANNNNAAN 8-mers.
Turning to AAGAGAAC, the binding signal was 0.0271 % of ANNNNAAN 8-mers with POU1 (OCT1 POU domain), 0.0391 % of ANNNNAAN 8-mers with POU2 (OCT2 POU domain), 0.0285 % of ANNNNAAN 8-mers in assay [1] and 0.0289 % of ANNNNAAN 8-mers in assay [2].
Turning to ACTTCAAT, the binding signal is 0.0256 % of ANNNNAAN 8-mers with POU1 (OCT1 POU domain), 0.038 % of ANNNNAAN 8-mers with POU2 (OCT2 POU domain), 0.0363 % of ANNNNAAN 8-mers in assay [1] and 0.0446 % of ANNNNAAN 8-mers in assay [2].
On the same counts, the results for ATTCGAAG are 0.0564 % of ANNNNAAN 8-mers, 0.0656 % of ANNNNAAN 8-mers, 0.0464 % of ANNNNAAN 8-mers and 0.0405 % of ANNNNAAN 8-mers.
For ATACGAAT, the binding signal with POU1 (OCT1 POU domain) is 0.0908 % of ANNNNAAN 8-mers; with POU2 (OCT2 POU domain), 0.101 % of ANNNNAAN 8-mers; in assay [1], 0.0687 % of ANNNNAAN 8-mers; in assay [2], 0.0759 % of ANNNNAAN 8-mers.
For ACCTAAAG, the binding signal with POU1 (OCT1 POU domain) was 0.0145 % of ANNNNAAN 8-mers; with POU2 (OCT2 POU domain), 0.0173 % of ANNNNAAN 8-mers; in assay [1], 0.0219 % of ANNNNAAN 8-mers; in assay [2], 0.0223 % of ANNNNAAN 8-mers.
ACCGTAAT: the binding signal in the assay with POU1 (OCT1 POU domain) was 0.0454 % of ANNNNAAN 8-mers; in the assay with POU2 (OCT2 POU domain), 0.0529 % of ANNNNAAN 8-mers; in assay [1], 0.0332 % of ANNNNAAN 8-mers; in assay [2] it was 0.0495 % of ANNNNAAN 8-mers.
Turning to ATGTAAAG, the binding signal in the assay with POU1 (OCT1 POU domain) was 0.489 % of ANNNNAAN 8-mers; in the assay with POU2 (OCT2 POU domain), 0.393 % of ANNNNAAN 8-mers; in assay [1], 0.489 % of ANNNNAAN 8-mers; in assay [2], 0.477 % of ANNNNAAN 8-mers.
Consider AACTAAAC, for which the binding signal in the assay with POU1 (OCT1 POU domain) was 0.0225 % of ANNNNAAN 8-mers; with POU2 (OCT2 POU domain) it was 0.0299 % of ANNNNAAN 8-mers; in assay [1], 0.0289 % of ANNNNAAN 8-mers; in assay [2], 0.0264 % of ANNNNAAN 8-mers.
For ATCGAAAA, in that order: 0.0511 % of ANNNNAAN 8-mers, 0.0564 % of ANNNNAAN 8-mers, 0.0441 % of ANNNNAAN 8-mers and 0.0454 % of ANNNNAAN 8-mers.
Turning to AGCCCAAA, the binding signal was 0.0164 % of ANNNNAAN 8-mers with POU1 (OCT1 POU domain), 0.0207 % of ANNNNAAN 8-mers with POU2 (OCT2 POU domain), 0.0156 % of ANNNNAAN 8-mers in assay [1] and 0.0157 % of ANNNNAAN 8-mers in assay [2].
For ACTCGAAG, the binding signal was 0.0187 % of ANNNNAAN 8-mers with POU1 (OCT1 POU domain), 0.0207 % of ANNNNAAN 8-mers with POU2 (OCT2 POU domain), 0.0168 % of ANNNNAAN 8-mers in assay [1] and 0.0182 % of ANNNNAAN 8-mers in assay [2].
On the same counts, the results for ACGGCAAT are 0.0332 % of ANNNNAAN 8-mers, 0.0368 % of ANNNNAAN 8-mers, 0.0336 % of ANNNNAAN 8-mers and 0.0289 % of ANNNNAAN 8-mers.
